Screens (PubChem BioAssay)
FLuc counter: inhibits or activates purified firefly luciferase, miR-21 counter-screen. 360,000 tested, 6.9% active. Potency, µM (doses to about 57.5 µM), usual class: inhibitors. P08659. purified FLuc, Km substrates, luminescence inhibition; note: nearly all actives have a fitted effect of over 55% in size
Target sequence (P08659 whole entry, looked up): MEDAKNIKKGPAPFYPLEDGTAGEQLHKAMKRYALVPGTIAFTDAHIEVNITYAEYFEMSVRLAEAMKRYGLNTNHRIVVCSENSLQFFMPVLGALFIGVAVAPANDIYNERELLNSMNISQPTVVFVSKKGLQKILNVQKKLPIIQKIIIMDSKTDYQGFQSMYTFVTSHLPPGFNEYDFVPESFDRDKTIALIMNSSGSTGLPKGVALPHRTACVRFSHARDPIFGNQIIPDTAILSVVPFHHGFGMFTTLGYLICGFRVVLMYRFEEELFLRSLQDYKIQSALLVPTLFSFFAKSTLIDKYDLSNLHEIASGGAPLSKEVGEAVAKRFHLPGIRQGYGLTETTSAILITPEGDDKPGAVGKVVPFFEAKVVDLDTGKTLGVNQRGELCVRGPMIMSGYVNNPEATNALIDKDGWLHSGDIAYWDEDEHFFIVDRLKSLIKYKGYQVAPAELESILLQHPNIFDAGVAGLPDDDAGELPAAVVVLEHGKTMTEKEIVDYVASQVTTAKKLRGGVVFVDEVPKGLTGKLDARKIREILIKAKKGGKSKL
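Purified P. pyralis luciferase, 10 nM final, with Km-level 10 uM D-luciferin and 10 uM ATP in 50 mM Tris acetate pH 7.5, 10 mM Mg acetate, 0.01% Tween-20, 0.05% BSA; 6-point qHTS titration about 60 µM downward; luminescence read.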
Rab9 promoter act: Rab9 promoter activation | Huh7 Rab9 promoter-luciferase reporter, luminescence, 24 h | Potency, µM (highest dose often 9.22 µM), usual class: activators | 320,000 tested, 2.8% active | AID 485297; note: nearly all actives have a fitted effect of over 60% in size
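Rab9 promoter-driven luciferase in stably transfected Huh7 cells; 1500 cells/well rested 2 h, exposed to compound in DMSO for 24 h at 37 °C, 5% CO2. Luminescence read 10 min after adding luciferase reagent at ambient temperature.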
SMN2 splice up: SMN2 splice variant enhancement. AID 1458. HEK293 SMN2-luciferase splicing reporter, luminescence, 30-36 h. Potency, µM (doses to about 46.1 µM), hits mostly activators. 210,000 tested, 2.8% active; note: nearly all actives have a fitted effect of over 55% in size
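qHTS luciferase splicing reporter: luminescence rises when SMN2 exon 7 is included in transfected HEK293 cells. Compound exposure lasted 30-36 h at 37C, with 4.5 mM final sodium butyrate as control, followed by a ONE-Glo read.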
ELG1 genotox: genotoxicity induction in ELG1-luciferase HEK293T cells. HEK293T ELG1-luciferase reporter, luminescence, 16 h. Potency, µM (titrated, usually from 46 µM), usual class: activators. 330,000 tested, 1.3% active; note: nearly all actives have a fitted effect of over 60% in size
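ELG1-luciferase HEK293T cells, 2,000/well; compound pinned in; 16 hr, 37 °C, 5% CO2; ONE-Glo, 30 min RT; luminescence on CCD imager.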
NPC1 promoter act: activates the NPC1 promoter. Potency, µM (highest dose often 9.22 µM), most hits filed as activators. AID 485313. 320,000 tested, 2.4% active. Huh7 NPC1 promoter luciferase reporter, 24 h; note: nearly all actives have a fitted effect of over 60% in size
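Stably transfected Huh7 (NPC1 promoter→luciferase), 1500 cells/well in Opti-MEM + 10% FBS, 2 h settle, then compound 24 h at 37 °C. Luminescence after 10 min with Amplite reagent.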
Of the large screens only hits and unclear results are named; the others gave an inactive call. Most compounds without a hit are left out; they make up all but 7.5% or so of the library. Calls come from the whole dose curve; as a rule, active = well fitted curve in the direction sought with a large enough effect; inconclusive = small, poorly fitted or top-dose-only effect, or another doubt; inactive = no such curve, though single readings can be large; an effect the other way counts as inactive or inconclusive.

COC(=O)CSc1nc2ccc(N)cc2s1	FLuc counter 26.9µM
COc1cccc(-c2cc(C(=O)Nc3ccc(F)cc3)[nH]n2)c1	FLuc counter 1.7µM (no result: Rab9 promoter act, SMN2 splice up, ELG1 genotox, NPC1 promoter act)
Clc1ccc2nc(CSc3nc4ccccc4o3)cn2c1	FLuc counter 1.9µM, Rab9 promoter act 1µM, SMN2 splice up 17.8µM, ELG1 genotox 2.59µM, NPC1 promoter act 0.891µM
O=[N+]([O-])c1ccccc1-c1nc(-c2ccc(Br)o2)no1	FLuc counter 3.01µM, Rab9 promoter act 2.82µM, ELG1 genotox inconclusive, NPC1 promoter act 3.16µM
CCCCCCCN[C@H]1CCC[C@@H]1CCCCCCC(=O)O	none (no result: FLuc counter, Rab9 promoter act, ELG1 genotox, NPC1 promoter act)
CC(C)(C)C(=O)OCc1nc(-c2ccc(Cl)cc2)cs1	FLuc counter 1.2µM, Rab9 promoter act 4.5µM, ELG1 genotox inconclusive, NPC1 promoter act 3.5µM (no result: SMN2 splice up)
CCOC(=O)c1cnc(-n2nc(C)cc2C)nc1N(C)C	FLuc counter 5.4µM, Rab9 promoter act 4.5µM, SMN2 splice up inconclusive, ELG1 genotox inconclusive, NPC1 promoter act inconclusive
COc1ccc(C(=O)N(C)CC(=O)Nc2cccc(F)c2)cc1S(=O)(=O)NC1CCCC1	none (no result: SMN2 splice up)
CCc1cc2c(=O)c(-c3nc4ccccc4n3C)coc2c(CN2CCCCC2C)c1O (configuration not stated)	none (no result: SMN2 splice up)
CCSc1nnc(NC(=O)c2ccccc2C)s1	FLuc counter 23.9µM, Rab9 promoter act 2.51µM, SMN2 splice up 10µM, ELG1 genotox inconclusive, NPC1 promoter act inconclusive
COc1cccc(CSc2nc(-c3ccccc3F)nc3c2Cc2c(CO)cnc(C)c2O3)c1	none (no result: Rab9 promoter act, SMN2 splice up, ELG1 genotox, NPC1 promoter act)
Cc1nn(C)c(C)c1CNC(=O)Nc1ccc(Cl)cc1	FLuc counter inconclusive, Rab9 promoter act 3.16µM, ELG1 genotox inconclusive, NPC1 promoter act inconclusive
Cc1ccnc(NC2c3ccccc3C(=O)N2Cc2ccccc2Cl)c1 (configuration not stated)	none
N/C(Cc1cccs1)=N\OC(=O)COc1ccccc1Cl	FLuc counter 24µM, Rab9 promoter act inconclusive, ELG1 genotox 23µM
Cc1c(OCC(=O)N2CCC(C(=O)O)CC2)ccc2c3c(c(=O)oc12)CCC3	FLuc counter inconclusive (no result: SMN2 splice up)
CCCP(=O)(CC(=O)O)c1ccccc1 (configuration not stated)	none
Cc1ccc(Nc2nc3ccccc3n3cnnc23)cc1C	FLuc counter inconclusive, Rab9 promoter act inconclusive, NPC1 promoter act 1.12µM (no result: SMN2 splice up)
COc1ccc(/C=N/Nc2nccnc2Cl)cc1	FLuc counter 2.7µM, Rab9 promoter act 0.45µM, SMN2 splice up 14µM, ELG1 genotox 1.5µM, NPC1 promoter act 1.3µM
CC(C)N1CC(COc2ccc(Cl)cc2Cl)OC1=O (configuration not stated)	none (no result: SMN2 splice up)
O=C(NC(=S)NNC(=O)c1ccc(Cl)cc1Cl)c1cccnc1	FLuc counter inconclusive
Fc1ccccc1CSc1ccc(-c2ccco2)nn1	FLuc counter 6µM, Rab9 promoter act 1.6µM, SMN2 splice up 18µM, ELG1 genotox inconclusive, NPC1 promoter act 2.2µM
Cc1ccc(NC(=O)COc2ccccc2C=O)cc1Cl	FLuc counter 0.85µM, Rab9 promoter act 2.5µM, ELG1 genotox inconclusive, NPC1 promoter act 2µM (no result: SMN2 splice up)
CN(C)CCCN(C(=O)c1ccc(Br)s1)c1nc2cc3c(cc2s1)OCO3	SMN2 splice up inconclusive
COc1cc(OC)c(NC(=O)/C=C/C(=O)O)cc1Cl	none (no result: SMN2 splice up)
Cc1ccc(C(=O)COC(=O)CNC(=O)c2cccs2)cc1C	FLuc counter inconclusive (no result: SMN2 splice up)
O=C(O)c1ccc2nc(CO)[nH]c2c1	FLuc counter inconclusive, ELG1 genotox inconclusive
COc1ccc(-c2csc(N3N=C(C)C(C)C3=O)n2)cc1 (configuration not stated)	FLuc counter 8.5µM, Rab9 promoter act 4.5µM, SMN2 splice up inconclusive, NPC1 promoter act inconclusive
Cn1c(CNC2CCCCC2)nc2ccccc21	none
O=C(N/N=C/c1cccnc1)c1ccco1	none (no result: SMN2 splice up)
C/C(=N\Nc1ccc(C(=O)O)cc1)c1ccc(Cl)s1	FLuc counter 0.95µM, Rab9 promoter act 0.28µM, NPC1 promoter act 0.4µM (no result: SMN2 splice up)
CC(=O)Nc1ccc(SC[C@H](Cc2ccccc2)N2CCN(CCc3ccccc3)CCC2=O)cc1	none (no result: SMN2 splice up)
c1ccc(-c2noc(CC3CCCCC3)n2)cc1	FLuc counter 9.5µM, Rab9 promoter act inconclusive, ELG1 genotox inconclusive
N/C(=N\N=C\c1ccc([N+](=O)[O-])cc1)c1nonc1N	FLuc counter inconclusive, Rab9 promoter act 1.41µM, ELG1 genotox 5.17µM, NPC1 promoter act 1.58µM (no result: SMN2 splice up)
CCc1nnc2c(Nc3cccc(C(C)=O)c3)nc3ccccc3n12	none (no result: Rab9 promoter act, SMN2 splice up, ELG1 genotox, NPC1 promoter act)
CCOC(=O)N1CCN(C(=O)c2ccc3[nH]c(C)c(C)c3c2)CC1	none (no result: FLuc counter, Rab9 promoter act, SMN2 splice up, NPC1 promoter act)
COc1ccc(NC(=O)c2ccccc2NC(=O)CSc2ccc(C)cc2)cc1	Rab9 promoter act inconclusive, ELG1 genotox inconclusive
O=C1CC(Cc2ccc(Cl)cc2)C(=O)N1c1ccccn1 (configuration not stated)	SMN2 splice up 32µM
CN(C)/N=C/C=C1\CCC/C(=C/c2cccs2)C1=O	FLuc counter 0.85µM, Rab9 promoter act 3.2µM, ELG1 genotox inconclusive, NPC1 promoter act inconclusive (no result: SMN2 splice up)
COc1ccc(-c2cc(C(=O)Oc3ccc([N+](=O)[O-])cc3)c3ccccc3n2)cc1	FLuc counter 5.4µM, SMN2 splice up inconclusive
Cc1nc(C(=O)Nc2ccccc2)sc1C(=O)Nc1ccccc1	FLuc counter 13.5µM, Rab9 promoter act 3.55µM, NPC1 promoter act 3.55µM (no result: SMN2 splice up)
Cc1cc2nccc(-c3ccco3)n2n1	none
COc1ccc(-c2noc(CCC(=O)Nc3ccc4c(c3)OCCO4)n2)cc1	FLuc counter 17µM
CC(=O)c1c(C)[nH]c(C(=O)Nc2nc(-c3ccc(Cl)cc3)cs2)c1C	none
Cc1ccccc1CCNC(=O)c1ccc2c(c1)nc1n2CCCCC1	FLuc counter 0.536µM (no result: Rab9 promoter act, SMN2 splice up, ELG1 genotox, NPC1 promoter act)
CC1CCc2c(C(=O)Nc3nccs3)csc2C1 (configuration not stated)	FLuc counter 4.8µM, Rab9 promoter act inconclusive, SMN2 splice up inconclusive, ELG1 genotox inconclusive, NPC1 promoter act inconclusive
O=C1OC(OC2CCCCC2)(c2ccccc2)c2ccccc21 (configuration not stated)	none
COc1cccc(NC(=O)Nc2nc(SC(C)(C)C)ns2)c1	FLuc counter 11µM (no result: SMN2 splice up)
Cc1cnc(SCc2ccc(Cl)cc2Cl)[nH]c1=O	FLuc counter 21µM (no result: SMN2 splice up)
Cc1ccn2cc(-c3cccc([N+](=O)[O-])c3)nc2c1	FLuc counter 0.675µM, Rab9 promoter act inconclusive, SMN2 splice up 1.78µM, ELG1 genotox 0.461µM, NPC1 promoter act 0.562µM
Cc1cc(C(=O)N(C2CCCCC2)C2CCCCC2)no1	none
Cc1cccc(NC(=O)Nc2ccc(Br)cc2)n1	Rab9 promoter act inconclusive
COc1ccc(/C(N)=N/OC(=O)C2CCCCC2)cc1	FLuc counter 8.5µM, Rab9 promoter act inconclusive, ELG1 genotox 8.2µM, NPC1 promoter act 2.8µM (no result: SMN2 splice up)
